Source: PMC5540273 (PLoS ONE, 2017)
Like-named read-outs stand apart in the source and are kept apart here.

Key:
Conditions in all cases: n = 1
MKNK1 = tested on: MKNK1
MKNK2 = tested on: MKNK2
MLCK = tested on: T1, MLCK
T1 construct: gene MYLK3

MLK1 = tested on: T2, MLK1
T2 construct: gene MAP3K9

MLK2 = tested on: MLK2
MLK3 = tested on: MLK3
MRCKA = tested on: MRCKA
MRCKB = tested on: T3, MRCKB
T3 construct: gene CDC42BPB

MST1R = tested on: MST1R
MST1 = tested on: T4, MST1
T4 construct: gene STK4

MST2 = tested on: T5, MST2
T5 construct: gene STK3

MST3 = tested on: T6, MST3
T6 construct: gene STK24

MST4 = tested on: MST4
MTOR = tested on: MTOR
MUSK = tested on: MUSK
MYLK2 = tested on: MYLK2
MYLK4 = tested on: MYLK4
MYLK = tested on: MYLK
MYO3A = tested on: MYO3A
MYO3B = tested on: MYO3B
[1] = concentration: 1 μM, replicates: in singlicate
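Also: KINOMEscan kinase panel screen.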

Cc1ccc(-c2cc(-c3c[nH]nc3-c3ccccn3)ccn2)cc1 [GW684088]
%Inh (MKNK1; [1]): 0% | %Inh (MKNK2; [1]): 1% | %Inh (MLCK; [1]): 0% | %Inh (MLK1; [1]): 0% | %Inh (MLK2; [1]): 0% | %Inh (MLK3; [1]): 15% | %Inh (MRCKA; [1]): 2% | %Inh (MRCKB; [1]): 0% | %Inh (MST1R; [1]): 13% | %Inh (MST1; [1]): 0% | %Inh (MST2; [1]): 3% | %Inh (MST3; [1]): 25% | %Inh (MST4; [1]): 0% | %Inh (MTOR; [1]): 22% | %Inh (MUSK; [1]): 0% | %Inh (MYLK2; [1]): 39% | %Inh (MYLK4; [1]): 13% | %Inh (MYLK; [1]): 18% | %Inh (MYO3A; [1]): 46% | %Inh (MYO3B; [1]): 5%

Cn1ccc2ncnc(Oc3cccc(C(=O)Nc4ccccc4)c3)c21
%Inh (MKNK1; [1]): 12% | %Inh (MKNK2; [1]): 11% | %Inh (MLCK; [1]): 13% | %Inh (MLK1; [1]): 0% | %Inh (MLK2; [1]): 6% | %Inh (MLK3; [1]): 12% | %Inh (MRCKA; [1]): 1% | %Inh (MRCKB; [1]): 15% | %Inh (MST1R; [1]): 11% | %Inh (MST1; [1]): 0% | %Inh (MST2; [1]): 13% | %Inh (MST3; [1]): 20% | %Inh (MST4; [1]): 7% | %Inh (MTOR; [1]): 0% | %Inh (MUSK; [1]): 0% | %Inh (MYLK2; [1]): 0% | %Inh (MYLK4; [1]): 4% | %Inh (MYLK; [1]): 0% | %Inh (MYO3A; [1]): 0% | %Inh (MYO3B; [1]): 4%

COC(=O)c1c(-c2ccccc2)c2cc(OC)ccc2c(=O)n1Cc1ccccc1
%Inh (MKNK1; [1]): 5% | %Inh (MKNK2; [1]): 0% | %Inh (MLCK; [1]): 3% | %Inh (MLK1; [1]): 0% | %Inh (MLK2; [1]): 9% | %Inh (MLK3; [1]): 0% | %Inh (MRCKA; [1]): 0% | %Inh (MRCKB; [1]): 0% | %Inh (MST1R; [1]): 38% | %Inh (MST1; [1]): 15% | %Inh (MST2; [1]): 26% | %Inh (MST3; [1]): 20% | %Inh (MST4; [1]): 0% | %Inh (MTOR; [1]): 0% | %Inh (MUSK; [1]): 11% | %Inh (MYLK2; [1]): 0% | %Inh (MYLK4; [1]): 8% | %Inh (MYLK; [1]): 0% | %Inh (MYO3A; [1]): 9% | %Inh (MYO3B; [1]): 0%

Cc1c(O)cccc1Nc1ccnc2ccc(C(F)(F)F)cc12.Cl [GW466413]
%Inh (MKNK1; [1]): 0% | %Inh (MKNK2; [1]): 1% | %Inh (MLCK; [1]): 1% | %Inh (MLK1; [1]): 0% | %Inh (MLK2; [1]): 0% | %Inh (MLK3; [1]): 4% | %Inh (MRCKA; [1]): 0% | %Inh (MRCKB; [1]): 0% | %Inh (MST1R; [1]): 0% | %Inh (MST1; [1]): 0% | %Inh (MST2; [1]): 0% | %Inh (MST3; [1]): 0% | %Inh (MST4; [1]): 0% | %Inh (MTOR; [1]): 0% | %Inh (MUSK; [1]): 0% | %Inh (MYLK2; [1]): 0% | %Inh (MYLK4; [1]): 0% | %Inh (MYLK; [1]): 0% | %Inh (MYO3A; [1]): 0% | %Inh (MYO3B; [1]): 0%

COc1ccccc1CNC(=O)c1cc(C(=O)c2ccccc2C)c[nH]1 [GSK364507]
%Inh (MKNK1; [1]): 5% | %Inh (MKNK2; [1]): 2% | %Inh (MLCK; [1]): 9% | %Inh (MLK1; [1]): 0% | %Inh (MLK2; [1]): 0% | %Inh (MLK3; [1]): 0% | %Inh (MRCKA; [1]): 40% | %Inh (MRCKB; [1]): 0% | %Inh (MST1R; [1]): 36% | %Inh (MST1; [1]): 0% | %Inh (MST2; [1]): 0% | %Inh (MST3; [1]): 0% | %Inh (MST4; [1]): 0% | %Inh (MTOR; [1]): 13% | %Inh (MUSK; [1]): 7% | %Inh (MYLK2; [1]): 6% | %Inh (MYLK4; [1]): 3% | %Inh (MYLK; [1]): 19% | %Inh (MYO3A; [1]): 6% | %Inh (MYO3B; [1]): 2%

Cc1cc(N2Cc3ccccc3C2)nc(Nc2ccc(S(=O)(=O)N3CCOCC3)cc2)n1.Cl [GSK1669917]
%Inh (MKNK1; [1]): 0% | %Inh (MKNK2; [1]): 0% | %Inh (MLCK; [1]): 0% | %Inh (MLK1; [1]): 0% | %Inh (MLK2; [1]): 0% | %Inh (MLK3; [1]): 15% | %Inh (MRCKA; [1]): 1% | %Inh (MRCKB; [1]): 0% | %Inh (MST1R; [1]): 0% | %Inh (MST1; [1]): 0% | %Inh (MST2; [1]): 0% | %Inh (MST3; [1]): 0% | %Inh (MST4; [1]): 0% | %Inh (MTOR; [1]): 9% | %Inh (MUSK; [1]): 0% | %Inh (MYLK2; [1]): 0% | %Inh (MYLK4; [1]): 0% | %Inh (MYLK; [1]): 12% | %Inh (MYO3A; [1]): 0% | %Inh (MYO3B; [1]): 0%

CC(C)(C)c1ccc(C(=O)Nc2cn3cc(-c4cccnc4)ccc3n2)cc1
%Inh (MKNK1; [1]): 0% | %Inh (MKNK2; [1]): 26% | %Inh (MLCK; [1]): 41% | %Inh (MLK1; [1]): 12% | %Inh (MLK2; [1]): 43% | %Inh (MLK3; [1]): 0% | %Inh (MRCKA; [1]): 9% | %Inh (MRCKB; [1]): 0% | %Inh (MST1R; [1]): 48% | %Inh (MST1; [1]): 33% | %Inh (MST2; [1]): 42% | %Inh (MST3; [1]): 38% | %Inh (MST4; [1]): 0% | %Inh (MTOR; [1]): 11% | %Inh (MUSK; [1]): 17% | %Inh (MYLK2; [1]): 53% | %Inh (MYLK4; [1]): 11% | %Inh (MYLK; [1]): 28% | %Inh (MYO3A; [1]): 8% | %Inh (MYO3B; [1]): 22%

CS(=O)(=O)c1ccc(-c2c(-c3ncn[nH]3)sc(N3CCOCC3)c2C#N)cc1
%Inh (MKNK1; [1]): 0% | %Inh (MKNK2; [1]): 0% | %Inh (MLCK; [1]): 13% | %Inh (MLK1; [1]): 0% | %Inh (MLK2; [1]): 51% | %Inh (MLK3; [1]): 15% | %Inh (MRCKA; [1]): 0% | %Inh (MRCKB; [1]): 16% | %Inh (MST1R; [1]): 29% | %Inh (MST1; [1]): 24% | %Inh (MST2; [1]): 13% | %Inh (MST3; [1]): 100% | %Inh (MST4; [1]): 0% | %Inh (MTOR; [1]): 74% | %Inh (MUSK; [1]): 2% | %Inh (MYLK2; [1]): 12% | %Inh (MYLK4; [1]): 29% | %Inh (MYLK; [1]): 9% | %Inh (MYO3A; [1]): 4% | %Inh (MYO3B; [1]): 4%

Cc1ccc(NC(=O)Nc2cccc(C(F)(F)F)c2)cc1 [GSK955403]
%Inh (MKNK1; 1 µM): 0% | %Inh (MKNK2; 1 µM): 30% | %Inh (MLCK; 1 µM): 0% | %Inh (MLK1; 1 µM): 0% | %Inh (MLK2; 1 µM): 13% | %Inh (MLK3; 1 µM): 6% | %Inh (MRCKA; 1 µM): 0% | %Inh (MRCKB; 1 µM): 0% | %Inh (MST1R; 1 µM): 0% | %Inh (MST1; 1 µM): 0% | %Inh (MST2; 1 µM): 57% | %Inh (MST3; 1 µM): 16% | %Inh (MST4; 1 µM): 0% | %Inh (MTOR; 1 µM): 0% | %Inh (MUSK; 1 µM): 0% | %Inh (MYLK2; 1 µM): 22% | %Inh (MYLK4; 1 µM): 0% | %Inh (MYLK; 1 µM): 32% | %Inh (MYO3A; 1 µM): 9% | %Inh (MYO3B; 1 µM): 0%

CC(=O)Nc1nc2cnc(Nc3cc(NC(=O)c4cccc(CCC#N)c4)ccc3C)nc2s1
%Inh (MKNK1; [1]): 3% | %Inh (MKNK2; [1]): 0% | %Inh (MLCK; [1]): 0% | %Inh (MLK1; [1]): 2% | %Inh (MLK2; [1]): 15% | %Inh (MLK3; [1]): 13% | %Inh (MRCKA; [1]): 0% | %Inh (MRCKB; [1]): 0% | %Inh (MST1R; [1]): 21% | %Inh (MST1; [1]): 5% | %Inh (MST2; [1]): 27% | %Inh (MST3; [1]): 3% | %Inh (MST4; [1]): 0% | %Inh (MTOR; [1]): 0% | %Inh (MUSK; [1]): 0% | %Inh (MYLK2; [1]): 0% | %Inh (MYLK4; [1]): 6% | %Inh (MYLK; [1]): 27% | %Inh (MYO3A; [1]): 13% | %Inh (MYO3B; [1]): 0%
